From PubChem BioAssay AID2284367 (EPA ToxCast) come the findings set out here.

A structure can be active in one record and inactive in another. Active and inactive are the calls of the source. How the source made its calls: active means hit-call score of the fitted dose curve at least 0.9, where 1 is the maximum; inactive means score below 0.9.

Sequence of human Peroxisome Proliferator-activated Receptor alpha (PPARa) Agonism, conducted at France lab site, PPARA (gene 5465) (Q07869 whole entry, looked up): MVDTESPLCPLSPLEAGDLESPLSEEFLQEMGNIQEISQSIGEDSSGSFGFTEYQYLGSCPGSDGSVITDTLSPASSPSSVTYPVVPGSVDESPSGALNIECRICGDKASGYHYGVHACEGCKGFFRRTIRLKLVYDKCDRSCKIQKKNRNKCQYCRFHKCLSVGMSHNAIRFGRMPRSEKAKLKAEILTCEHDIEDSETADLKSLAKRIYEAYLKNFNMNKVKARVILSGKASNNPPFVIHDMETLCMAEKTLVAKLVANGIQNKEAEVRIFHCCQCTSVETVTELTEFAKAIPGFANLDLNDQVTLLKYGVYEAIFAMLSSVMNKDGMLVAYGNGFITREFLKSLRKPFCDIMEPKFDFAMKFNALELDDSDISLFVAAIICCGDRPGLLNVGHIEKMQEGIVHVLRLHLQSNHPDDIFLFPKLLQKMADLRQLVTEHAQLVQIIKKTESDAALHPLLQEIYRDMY

For this assay, the target named is human Peroxisome Proliferator-activated Receptor alpha (PPARa) Agonism, conducted at France lab site, PPARA (gene 5465) (UniProt Q07869). Kind of assay: ERF_FR_NR_COA_hPPARA: Eurofins (ERF) Nuclear Receptor (NR) Functional Coactivator Assay for human Peroxisome Proliferator-activated Receptor alpha (PPARa) Agonism, conducted at France lab site. How it is done:
ERF_FR_NR_COA_hPPARA is a biochemical, single-readout assay that uses extracted gene-proteins in a cell-free assay. Measurements were taken 2 hours after chemical dosing in a 384-well plate. See PPARalpha Human NHR Functional Agonist Coactivator Assay, Cerep.ERF_FR_NR_COA_hPPARA is an assay component calculated from the ERF_FR_NR_COA_hPPARA assay. It is designed to measure FRET using a type of binding reporter as detected by fluorescence intensity of GW7647 with fluorimetry technology.Data from the assay component ERF_FR_NR_COA_hPPARA was analyzed at the assay endpoint, ERF_FR_NR_COA_hPPARA, in the positive analysis fitting direction relative to DMSO as the negative control and baseline of activity. Using a type of binding reporter, gain-of-signal activity can be used to understand changes in binding as they relate to gene PPARA. To generalize the intended target to other relatable targets, this assay endpoint is annotated to the nuclear receptor intended target family, where the subfamily is non-steroidal.
Human cells are incubated for 3 hours at room temprature with GW7647 as control activator. Test Sample Requirements: Minimum for 1) Screen: 75 ul of 10 mM stock or 1 mg (pre-weighed) powder (assuming FW =<500 and purity 100%).
`O=C(O)C(F)(F)C(F)(F)C(F)(F)C(F)(F)C(F)(F)C(F)(F)C(F)(F)F`: the outcome was inactive and the AC50 – broadly, the concentration giving half of the maximal activity seen – is 3.17 µM (active).
As for `O=S(=O)(O)C(F)(F)C(F)(F)C(F)(F)C(F)(F)C(F)(F)C(F)(F)F`, the call was inactive.
Same read-out and setting: the value for `O=S(=O)(O)C(F)(F)C(F)(F)C(F)(F)C(F)(F)C(F)(F)C(F)(F)C(F)(F)C(F)(F)F` was “inactive”; that for `CC(C)(Oc1ccc(C(=O)c2ccc(Cl)cc2)cc1)C(=O)O` was “inactive”; that for `O=C(O)CCC(F)(F)C(F)(F)C(F)(F)F` was “inactive”.
The same measure, in the same setting: next, `O=C(Cl)C(F)(F)C(F)(F)C(F)(F)C(F)(F)C(F)(F)C(F)(F)F`: “inactive”; `O=C(O)C(F)(F)C(F)(F)C(F)(F)C(F)(F)C(F)(F)C(F)(F)C(F)(F)C(F)(F)Cl`: “inactive”.
As for `CN(CCOc1ccc(CC2SC(=O)NC2=O)cc1)c1ccccn1` (stereo not drawn), the outcome was inactive.
On the same count and under the same terms, the value for `O=C(O)C(F)(F)C(F)(F)C(F)(F)C(F)(F)C(F)(F)C(F)(F)F` was “inactive”; that for `O=C(CC(=O)C(F)(F)C(F)(F)C(F)(F)F)c1cccs1` was “inactive”; that for `O=C(O)C(F)(F)OC(F)(F)C(F)(F)OC(F)(F)F` was “inactive”.
For `O=C(O)C(F)(F)C(F)(F)C(F)(F)C(F)(F)C(F)(F)C(F)(F)C(F)F`, the molecule was called inactive.
